Most compounds without a hit are left out; they make up all but 1.1% or so of the library.
SSB-PriA inh = K. pneumoniae PriA-SSBct interaction inhibition; AlphaScreen SSBct-PriA binding, biotinylated peptide; inhibition, % at 33 µM; hit rate 0.6% among 430,000; in the data active = inhibition mostly above about 37%, no sharp cut-off; inactive = mostly below about 20%;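 note: plate controls were negative control peptide for no effect and reference peptide for full effect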
ugtP null kill = compounds lethal to S. aureus RN4220 ugtP deletion mutant; OD600 growth, 16 h; growth inhibition, % (test concentration not listed); hit rate 0.54% among 330,000; in the data active = growth inhibition above about 68%;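 note: plate controls were untreated wells for no effect and antibiotic for full effect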
RN4220 kill = S. aureus RN4220 growth inhibition | hit rate 0.33% among 330,000 | OD600, 16 h | inhibition, % (test concentration not listed); in the data active = inhibition above about 85%;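 note: plate controls were untreated cells for no effect and reference antibiotic for full effect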
Mtb hypoxia rep = reduces hypoxia-regulated biosensor signal in M. tuberculosis. M. tuberculosis hypoxia-regulated fluorescent reporter, fluorescence. fluorescence inhibition, % (no concentration beside the values). hit rate 0.1% among 300,000. AID 1159583; in the data active = fluorescence inhibition mostly above about 23%, no sharp cut-off; inactive = mostly below about 17%
An asterisk follows results filed as active; x = not tested or not shown; ! = not active in a repeat.

SMILES	SSB-PriA inh	ugtP null kill	RN4220 kill	Mtb hypoxia rep
CN(C(=O)C(=O)Nc1nc(-c2ccccn2)cs1)C1CCSC1 (configuration not stated)	138*	x	x	x
COC(=O)c1ccccc1NC(=O)Cn1ncn2nc(-c3ccc(F)cc3)cc2c1=O	-8	x	x	x
COc1ccc(CNC(=O)N(CCN(C)C)C2CCOCC2)cc1	-14	x	x	x
O=C(NN=Cc1cc([N+](=O)[O-])ccc1O)c1ccncc1	1	75	86*	14
CCCCn1c(=O)[nH]c(=O)c2c1nc(-c1ccc(-c3ccc(F)cc3)o1)n2C	4	5	6	37*
N#Cc1nc(-c2ccc(F)cc2)oc1N1CCCCCC1	112*	x	x	x
Oc1ccc(-c2[nH]ncc2Oc2ccccc2)c(O)c1O	37	x	x	x
COc1ccc([C@@]2(C)NN=C3Oc4ccccc4N32)cc1	-18	x	x	x
COc1ccc(C=CC(=O)c2ccc([N+](=O)[O-])o2)cc1OC	x	100*	48	x
Fc1ccccc1-c1nc(NC2CCCC2)c2ccccc2n1	-21	9	-5	-7
CCCCOc1ccc(C(=O)Nc2nnc(-c3ccc(F)cc3)o2)cc1	-3	x	x	x
O=C(CCl)Nc1cc(-c2ccccc2)nn1-c1ccccc1	-9	-15	0	x
CC(=O)O/C(=C1\CC2C3CC=C4CC(OC(C)=O)CCC4(C)C3CCC2(C)C1=O)C(F)(F)F (configuration not stated)	2	100*	100*	16
COc1ccc(-c2ccc(=O)n(CCNC(=O)c3ccccn3)n2)cc1	7	x	x	x
Cc1ccc(OCCNc2cc(N3CCN(CCO)CC3)ccc2[N+](=O)[O-])cc1C	55*	-5	0	-2
OCCN1CCN(Cc2ccc(O)c3ncccc23)CC1	115*	x	x	x
CC1CC(=NNc2ccc([N+](=O)[O-])cc2[N+](=O)[O-])CC(C)(C)C1 (configuration not stated)	37	29	2	-1
CCC(COC)Oc1cc(NCc2ccccc2)c2ncn(C(C)C)c2c1 (configuration not stated)	63*	-8	8	6
Cn1c(=O)oc2ccc(S(=O)(=O)N(CCc3cccs3)Cc3ccco3)cc21	-26	x	x	x
Cc1cc(C(=O)Nc2nc(-c3ccccn3)cs2)on1	94*	x	x	x
N#Cc1nc(-c2ccco2)oc1N1CCN(c2ccccc2)CC1	38*	-11	-9	14
O=C1c2cccc3cccc(c23)C(=O)N1CCc1ccc(S(=O)(=O)NCCc2ccccc2)cc1	-3	x	x	x
CCCc1nnsc1C(=O)NCCn1ccnc1-c1ncccn1	72*	x	x	x
O=C(Nc1nccs1)c1ccc(N2CCOCC2)c([N+](=O)[O-])c1	18	x	x	x
Fc1ccc(CON=CC2=C(Cl)c3ccccc3CC2)cc1	-48	99*	10	x
SMILES	SSB-PriA inh	ugtP null kill	RN4220 kill	Mtb hypoxia rep
O=C(Nc1cccc(NC(=O)c2ccccc2)n1)c1ccccc1	-22	31	96*	7
CC(=O)Nc1ccc(NC(=O)COc2cccc3c2OC(C)(C)C3)cc1	4	10	3	17
Cc1ccc2nc3sc(C(=O)Nc4ccc5c(c4)OCCO5)cc3c(=O)n2c1	-6	x	x	x
Cc1cc(C)cc(N(C)S(=O)(=O)c2ccsc2-c2nc(-c3cccnc3)no2)c1	-4	x	x	x
COc1cc(OC)c2c(-c3ccccc3)cc(=O)oc2c1C(CCN1CCN(c2ccccc2)CC1)c1ccc(N(C)C)cc1 (configuration not stated)	55*	-19	27	0
CC(=O)N1CCc2ccc(NC(=O)COc3ccc(F)cc3)cc2C1	-2	x	x	x
COc1ccc(CNc2nccc(-n3nc(C)cc3C)n2)cc1OC	31	x	x	x
CN(C)CCN(C(=O)c1ccc2ccccc2c1)c1nc2ccc(F)cc2s1	44*!	-5	3	13
O=C(Nc1nnc(-c2cccs2)o1)c1cccc(F)c1	-1	18	28	-1
COc1cc2nc(N(CCN(C)C)C(=O)c3ccc4ccccc4c3)sc2cc1OC	39*!	-6	2	5
Cc1ccccc1N1CCN(Cc2ccc(O)c3ncccc23)CC1	87*	x	x	x
Cc1cc2n(n1)C(c1c[nH]c3ccccc13)Nc1ccccc1-2 (configuration not stated)	-1	99*	99*	-2
C[C@H]1CCc2c(sc(NC(=O)CN3C(=O)c4ccccc4C3=O)c2C#N)C1	-7	x	x	x
Cc1nn(-c2ccccc2)c2c1C1(C(=O)N3c4c(cccc41)C(C)CC3(C)C)C(C#N)=C(N)O2 (configuration not stated)	14	92*	96*	16
CC1CCCN(C(=O)CSc2nnc(-c3cccs3)o2)C1 (configuration not stated)	-7	6	5	51*
CC(=O)c1c(O)nc2sccn12	-8	x	x	x
N#CC1=C(N)N(c2ccccc2C#N)C2=C(C(=O)CCC2)C1c1ccsc1 (configuration not stated)	10	5	6	3
O=c1c2cc(-c3cccs3)nn2ccn1Cc1nc(-c2cccc(C(F)(F)F)c2)no1	-8	x	x	x
O=C1CC(c2ccccc2)=NN1c1ccccc1	6	3	2	6
CCC1CCc2c(sc3c2C(=O)NC(c2ccccn2)N3)C1 (configuration not stated)	45	x	x	x
Clc1ccc(CN2CC(c3nc(-c4ccsc4)no3)C2)c(Cl)c1	0	x	x	x
CSc1ccc(CCNC(=O)c2ccc(CS(=O)Cc3ccc(Cl)cc3)o2)cc1 (configuration not stated)	-5	53	-2	5
CCCCCCN(C(=O)CCl)c1ccccc1	-7	19	12	23
CC(C)c1cc(=O)n2c(n1)SCC2CC(=O)NCc1ccc(Cl)cc1 (configuration not stated)	-21	x	x	x
Cc1cc(=O)[nH]c(NN=Cc2c(C)nn(-c3ccccc3)c2C)n1	-1	5	-2	9
SMILES	SSB-PriA inh	ugtP null kill	RN4220 kill	Mtb hypoxia rep
CCOc1ccc(N2CCn3c2nn(CC(=O)NC[C@H]2CCCO2)c(=O)c3=O)cc1	-11	x	x	x
Cc1cc(C(=O)Nc2nc3c(s2)CSc2ccccc2-3)nn1C	2	x	x	x
Fc1cccc(Nc2nnnc3c2cnn3-c2ccccc2)c1	-11	x	x	x
O=C(NC[C@H](O)c1ccc2c(c1)CCO2)c1ccc2nsnc2c1	-4	x	x	x
CCn1nc(C)cc1-c1nnc(Sc2ncc([N+](=O)[O-])s2)n1C	-31	91*	48	16
O=C(Nc1ccc(Cl)c(Cl)c1)Nc1ccc(Br)cc1F	-23	99*	100*	3
O=C(NCCC1=CCCCC1)[C@@H]1COCC(=O)N1Cc1cccs1	-6	x	x	x
N#Cc1nc(Cc2ccccc2)oc1NCc1ccccc1Cl	40*	-6	-8	x
Cc1cccc(C(=O)N2N=C(c3ccco3)C[C@H]2c2ccco2)c1	12	x	x	x
COC(=O)Nc1cccc(N2CCCC2=O)c1	-9	x	x	x
N#Cc1ccc(COc2cccnc2[N+](=O)[O-])cc1	-11	10	1	3
CCOc1cc(C(=O)NCCc2ccc3c(c2)CCCN3C)cc(OCC)c1OCC	36*	x	x	x
Cc1nc(NC(=O)CSc2nnc(-c3ccc4c(c3)OCO4)o2)c(Cl)cc1Cl	-5	1	4	11
